Experimental data taken from PubChem BioAssay (EPA / NIEHS).
The source made the active and inactive calls. The calls were made as follows: active = hit-call score of the fitted dose curve at least 0.9, where 1 is the maximum; inactive = score below 0.9.

Experiments:
[1] = read-out: Matrix Metallopeptidase 9 (MMP9), MMP9 (gene 4318); assay: BSK_KF3CT_MMP9: BioMAP Diversity Plus: KF3CT Assay for Matrix Metallopeptidase 9 (MMP9) Biomarker Activity (AID 2283074); details: primary human keratinocytes with fibroblasts; actives raise or lower the signal
Procedure, shortened: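 ELISA read-out of MMP-9 at 24 h post-dosing in a co-culture of human skin keratinocytes and foreskin fibroblasts. Gain or loss of signal was fitted in both directions against DMSO.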

[2] = read-out: urokinase plasminogen activator (uPA), PLAU (gene 5328); assay: BSK_KF3CT_uPA: BioMAP Diversity Plus: KF3CT Assay for urokinase plasminogen activator (uPA) Biomarker Activity (AID 2283075); details: primary human keratinocytes with fibroblasts; actives raise or lower the signal
Procedure, shortened: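 Skin co-culture (keratinocytes + foreskin fibroblasts), human primary; 24 h post-dose; uPA by ELISA; gain/loss fit vs DMSO baseline.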

CD40, CD40 (gene 958) [3] = assay: BSK_LPS_CD40: BioMAP Diversity Plus: LPS Assay for CD40 Biomarker Activity (AID 2283076); details: primary human HUVEC with PBMC; actives raise or lower the signal
Procedure, shortened: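 HUVEC plus PBMC co-culture stimulated with LPS; CD40 quantified by ELISA 24 h after compound dosing. Fitting was bidirectional relative to DMSO. SRB staining of parallel cultures flagged overt cytotoxicity.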

[4] = read-out: E-selectin (Homo sapiens) (UniProt P16581); assay: BSK_LPS_Eselectin: BioMAP Diversity Plus: LPS Assay for Eselectin Biomarker Activity (AID 2283077); details: primary human HUVEC with PBMC; actives raise or lower the signal
Procedure, shortened: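 Human umbilical vein endothelial cells co-cultured with PBMC under LPS stimulation; cell-surface E-selectin measured by ELISA 24 h after dosing. Change in either direction versus DMSO, with SRB total-protein staining in parallel cultures for cytotoxicity.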

[5] = read-out: Interleukin-8 (IL8), CXCL8 (gene 3576); assay: BSK_LPS_IL8: BioMAP Diversity Plus: LPS Assay for Interleukin-8 (IL8) Biomarker Activity (AID 2283078); details: primary human HUVEC with PBMC; actives raise or lower the signal
Procedure, shortened: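 Human umbilical vein endothelial cells co-cultured with PBMC, LPS-stimulated, exposed to compound for 24 h. IL-8 quantified by ELISA; fitted in both directions against DMSO, with SRB total-protein staining of parallel cultures for cytotoxicity.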

[6] = BSK_LPS_SRB: Viability Assessment in the BioMAP Diversity Plus: LPS Assay (AID 2283079); details: primary human HUVEC with PBMC;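 also: total protein by sulforhodamine B absorbance as a cytotoxicity measure; measured one day after compound addition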
Procedure, shortened: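 Co-culture of human umbilical vein endothelial cells and PBMC, read 24 h after dosing. Total protein by 0.1% SRB staining after 10% TCA fixation, absorbance at 560 nm; bidirectional fit against DMSO.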

[7] = read-out: Interleukin-1 alpha (IL1a), IL1A (gene 3552); assay: BSK_LPS_IL1a: BioMAP Diversity Plus: LPS Assay for Interleukin-1 alpha (IL1a) Biomarker Activity (AID 2283080); details: primary human HUVEC with PBMC; actives raise or lower the signal
Procedure, shortened: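 Human umbilical vein endothelial cells co-cultured with PBMC and stimulated with LPS; IL-1a measured by ELISA 24 h after dosing. Bidirectional fitting against DMSO; cytotoxicity checked by SRB staining in parallel cultures.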

[8] = read-out: Monocyte Chemoattractant Protein-1 (MCP1), CCL2 (gene 6347); assay: BSK_LPS_MCP1: BioMAP Diversity Plus: LPS Assay for Monocyte Chemoattractant Protein-1 (MCP1) Biomarker Activity (AID 2283081); details: primary human HUVEC with PBMC; actives raise or lower the signal
Procedure, shortened: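 Human umbilical vein endothelial cells co-cultured with PBMC, LPS-stimulated; secreted MCP-1 measured by ELISA 24 h after compound addition. Bidirectional curve fitting against DMSO baseline; SRB total-protein staining in parallel cultures for cytotoxicity.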

[9] = BSK_LPS_PGE2: BioMAP Diversity Plus: LPS Assay for Prostaglandin E2 (PGE2) Biomarker Activity (AID 2283082); details: primary human HUVEC with PBMC; actives raise or lower the signal
Procedure, shortened: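 PGE2 release measured by ELISA in an LPS-activated co-culture of human umbilical vein endothelial cells and peripheral blood mononuclear cells, read at 24 h post-dosing. DMSO served as baseline for bidirectional curve fitting.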

[10] = read-out: Macrophage colony-stimulating factor (MCSF), CSF1 (gene 1435); assay: BSK_LPS_MCSF: BioMAP Diversity Plus: LPS Assay for Macrophage colony-stimulating factor (MCSF) Biomarker Activity (AID 2283083); details: primary human HUVEC with PBMC; actives raise or lower the signal
Procedure, shortened: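 HUVEC–PBMC co-culture, M-CSF measured by ELISA 24 h after chemical dosing. Fitted in both directions relative to DMSO as negative control; overt cytotoxicity assessed by SRB total-protein staining in parallel cultures.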

[11] = read-out: Tissue Factor, F3 (gene 2152); assay: BSK_LPS_TissueFactor: BioMAP Diversity Plus: LPS Assay for Tissue Factor Biomarker Activity (AID 2283084); details: primary human HUVEC with PBMC; actives raise or lower the signal
Procedure, shortened: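 Human umbilical vein endothelial cells co-cultured with PBMC were dosed with compound. Cell-surface CD142 was measured by ELISA 24 h later. Activity was fitted bidirectionally against DMSO, with SRB total-protein staining in parallel cultures for cytotoxicity.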

[12] = read-out: Tumor necrosis factor (Homo sapiens) (UniProt P01375); assay: BSK_LPS_TNFa: BioMAP Diversity Plus: LPS Assay for Tumour Necrosis Factor alpha (TNFa) Biomarker Activity (AID 2283085); details: primary human HUVEC with PBMC; actives raise or lower the signal
Procedure, shortened: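 TNFa was quantified by ELISA in LPS-activated co-cultures of human endothelial cells and PBMC, 24 h post-dosing. Both increases and decreases versus DMSO were fitted.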

CD38, CD38 (gene 952) = assay: BSK_SAg_CD38: BioMAP Diversity Plus: SAg Assay for CD38 Biomarker Activity (AID 2283087); details: primary human HUVEC with PBMC; actives raise or lower the signal
Procedure, shortened: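 CD38 quantified by ELISA (fluorescence) in a superantigen-activated endothelial cell–PBMC co-culture at 24 h post-dose. Activity fitted in both directions relative to DMSO; parallel SRB and Alamar Blue cytotoxicity read-outs.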

CD40, CD40 (gene 958) [13] = assay: BSK_SAg_CD40: BioMAP Diversity Plus: SAg Assay for CD40 Biomarker Activity (AID 2283088); details: primary human HUVEC with PBMC; actives raise or lower the signal
Procedure, shortened: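 HUVEC plus PBMC co-culture, superantigen-activated, with CD40 read by ELISA 24 h after dosing. Curves fitted in both directions against DMSO. Overt cytotoxicity checked by parallel SRB total-protein staining.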

CD69, CD69 (gene 969) = assay: BSK_SAg_CD69: BioMAP Diversity Plus: SAg Assay for CD69 Biomarker Activity (AID 2283089); details: primary human HUVEC with PBMC; actives raise or lower the signal
Procedure, shortened: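 Values derive from bidirectional fitting relative to DMSO vehicle. Cells: umbilical vein endothelium plus peripheral blood mononuclear cells, treated 24 h before fluorescent ELISA for CD69.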

[14] = read-out: Monocyte Chemoattractant Protein-1 (MCP1), CCL2 (gene 6347); assay: BSK_SAg_MCP1: BioMAP Diversity Plus: SAg Assay for Monocyte Chemoattractant Protein-1 (MCP1) Biomarker Activity (AID 2283090); details: primary human HUVEC with PBMC; actives raise or lower the signal
Procedure, shortened: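 Values derive from bidirectional fitting of ELISA-measured MCP1 against DMSO controls. Readings were taken 24 h after dosing human vascular endothelial cells co-cultured with peripheral blood mononuclear cells under superantigen stimulation.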

[15] = read-out: E-selectin (Homo sapiens) (UniProt P16581); assay: BSK_SAg_Eselectin: BioMAP Diversity Plus: SAg Assay for Eselectin Biomarker Activity (AID 2283091); details: primary human HUVEC with PBMC; actives raise or lower the signal
Procedure, shortened: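 Human umbilical vein endothelial cells co-cultured with peripheral blood mononuclear cells, SAg system. E-selectin is measured by ELISA 24 h after dosing and fitted bidirectionally against DMSO. Cytotoxicity is checked by SRB staining of parallel cultures.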

[16] = read-out: Monokine induced gamma interferon (MIG), CXCL9 (gene 4283); assay: BSK_SAg_MIG: BioMAP Diversity Plus: SAg Assay for Monokine induced gamma interferon (MIG) Biomarker Activity (AID 2283092); details: primary human HUVEC with PBMC; actives raise or lower the signal
Procedure, shortened: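 Values reflect bidirectional fitting of ELISA-measured MIG against DMSO vehicle, taken 24 h after dosing of a co-culture of human umbilical vein endothelial cells and peripheral blood mononuclear cells.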

[17] = BSK_SAg_PBMCCytotoxicity: PBMC Cytotoxicity Assessment in the BioMAP Diversity Plus: SAg Assay (AID 2283093); details: primary human HUVEC with PBMC;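 also: fitted both ways against DMSO so a hit may be loss or gain of signal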
Procedure, shortened: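 PBMC viability by Alamar Blue reduction, fluorescence read at 546/580 nm after 6 h dye exposure. Cells were dosed 1 h before SEB plus TSST-1 activation (20 ng/mL final each), then held 90 h; endothelial/PBMC human co-culture.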

[18] = read-out: Vascular cell adhesion molecule 1 (VCAM1), VCAM1 (gene 7412); assay: BSK_LPS_VCAM1: BioMAP Diversity Plus: LPS Assay for Vascular cell adhesion molecule 1 (VCAM1) Biomarker Activity (AID 2283086); details: primary human HUVEC with PBMC; actives raise or lower the signal
Procedure, shortened: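 VCAM-1 quantified by ELISA in an LPS-activated co-culture of human endothelial cells and peripheral blood mononuclear cells, read 24 h post-treatment. Fitted in both directions versus DMSO; parallel SRB staining flags overt cytotoxicity.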

Measured: outcome

Chain of E-selectin (Homo sapiens) (P16581 whole entry, looked up): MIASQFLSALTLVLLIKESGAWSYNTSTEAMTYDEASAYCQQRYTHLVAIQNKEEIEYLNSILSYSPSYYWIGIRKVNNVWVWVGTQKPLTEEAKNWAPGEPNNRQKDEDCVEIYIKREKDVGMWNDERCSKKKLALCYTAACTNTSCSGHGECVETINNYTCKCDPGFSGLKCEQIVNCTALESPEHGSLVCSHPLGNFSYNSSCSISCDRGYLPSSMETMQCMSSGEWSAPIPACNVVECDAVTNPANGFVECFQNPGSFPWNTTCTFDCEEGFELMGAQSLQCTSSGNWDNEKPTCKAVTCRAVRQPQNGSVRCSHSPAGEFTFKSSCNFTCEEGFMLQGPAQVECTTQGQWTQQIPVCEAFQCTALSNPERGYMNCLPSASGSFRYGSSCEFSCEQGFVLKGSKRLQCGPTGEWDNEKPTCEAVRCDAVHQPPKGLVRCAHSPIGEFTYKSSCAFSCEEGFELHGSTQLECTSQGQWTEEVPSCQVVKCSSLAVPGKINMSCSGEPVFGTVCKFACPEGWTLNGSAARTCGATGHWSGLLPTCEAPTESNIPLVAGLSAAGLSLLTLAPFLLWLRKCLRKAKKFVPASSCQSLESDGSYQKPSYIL
Chain of Tumor necrosis factor (Homo sapiens) (P01375 whole entry, looked up): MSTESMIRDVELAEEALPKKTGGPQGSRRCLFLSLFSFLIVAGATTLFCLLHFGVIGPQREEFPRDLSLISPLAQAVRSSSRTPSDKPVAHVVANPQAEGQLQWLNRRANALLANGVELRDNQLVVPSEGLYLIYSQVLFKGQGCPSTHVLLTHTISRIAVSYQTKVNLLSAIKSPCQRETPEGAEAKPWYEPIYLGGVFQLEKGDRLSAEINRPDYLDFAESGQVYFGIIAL

COc1cc(OC)nc(NC(=O)NS(=O)(=O)c2ncccc2C(=O)N(C)C)n1
inactive: [1] | [2] | CD40, CD40 (gene 958) [3] | [4] | [5] | [6] | [7] | [8] | [9] | [10] | [11] | [12] | CD38, CD38 (gene 952) | CD40, CD40 (gene 958) [13] | CD69, CD69 (gene 969) | [14] | [15] | [16] | [17]

NC(=O)O
inactive: [1] | [2] | CD40, CD40 (gene 958) [3] | [4] | [5] | [6] | [7] | [8] | [9] | [10] | [11] | [12] | [18] | CD38, CD38 (gene 952) | CD40, CD40 (gene 958) [13] | CD69, CD69 (gene 969) | [14] | [15] | [16] | [17]
